In the library only some 11% were active in any assay of this set; here they are far more common.
FLuc inh-1: Firefly luciferase inhibition profiling of diverse chemical library using quantitative high-throughput screening | purified P. pyralis luciferase, luminescence, biochemical | Potency, µM (titrated, usually from 115 µM), hits mostly inhibitors | hit rate 2.5% among 76,000; further: on the % scale 0 is the no-effect control and ±100 the full control effect; nearly all actives have a fitted effect of over 65% in size
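Purified 10nM P. pyralis luciferase with 10uM D-luciferin and 10uM ATP in 50mM Tris acetate pH 7.5, 10mM Mg acetate, 0.01% Tween-20, 0.05% BSA. qHTS titration; luminescence read by CCD imager.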
HEK293 tox: Cytotoxic Profiling in HEK 293 Cell Line of Diverse Libraries Using Quantitative High-Throughput Screening | HEK 293 viability, ATP luminescence (CellTiter-Glo), 48-72 h | Potency, µM (series often up to 115 µM), for the others: at the top dose activity change, negative = cytotoxicity, actives largely listed as inhibitors | hit rate 6.6% among 94,000 | AID 1345083, 2018; further: on the % scale 0 is the no-effect control and ±100 the full control effect; nearly all actives have a fitted effect of over 60% in size
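ATP-coupled CellTiter-Glo luminescence served as viability read-out, recorded 10 min after reagent addition at room temperature. HEK 293 cells, 250 cells/well, had been incubated with pintool-transferred compound for 48 or 72 hr at 37 degree Celsius.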
3T3 cytotox: Cytotoxic Profiling in NIH 3T3 Cell Line of Diverse Libraries Using Quantitative High-Throughput Screening; NIH 3T3 viability, CellTiter-Glo ATP luminescence, 48-72 h; Potency, µM (doses to about 96.7 µM), without a hit: at the top dose activity change, negative = cytotoxicity, usual class: inhibitors; hit rate 4.3% among 94,000; AID 1345082, 2018; further: on the % scale 0 is the no-effect control and ±100 the full control effect; nearly all actives have a fitted effect of over 55% in size
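Mouse fibroblast NIH 3T3 cells, 400 per well, received compound via pintool and were incubated for 48 or 72 hr prior to CellTiter-Glo ATP luminescence measurement.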
hNpr1 antagonist: Natriuretic polypeptide receptor (hNpr1) antagonism - Primary qHTS; Atrial natriuretic peptide receptor 1 (Homo sapiens), P16066; HEK293 hNpr1 GloSensor cGMP, ANP-stimulated luminescence; Potency, µM (highest dose often 46.3 µM), for inactives: at the highest dose activity change, negative = inhibition, actives largely listed as inhibitors; hit rate 1.6% among 76,000; calls by dose curve; further: on the % scale 0 is the no-effect control and ±100 the full control effect; nearly all actives have a fitted effect of over 60% in size
Target sequence (P16066 whole entry, looked up): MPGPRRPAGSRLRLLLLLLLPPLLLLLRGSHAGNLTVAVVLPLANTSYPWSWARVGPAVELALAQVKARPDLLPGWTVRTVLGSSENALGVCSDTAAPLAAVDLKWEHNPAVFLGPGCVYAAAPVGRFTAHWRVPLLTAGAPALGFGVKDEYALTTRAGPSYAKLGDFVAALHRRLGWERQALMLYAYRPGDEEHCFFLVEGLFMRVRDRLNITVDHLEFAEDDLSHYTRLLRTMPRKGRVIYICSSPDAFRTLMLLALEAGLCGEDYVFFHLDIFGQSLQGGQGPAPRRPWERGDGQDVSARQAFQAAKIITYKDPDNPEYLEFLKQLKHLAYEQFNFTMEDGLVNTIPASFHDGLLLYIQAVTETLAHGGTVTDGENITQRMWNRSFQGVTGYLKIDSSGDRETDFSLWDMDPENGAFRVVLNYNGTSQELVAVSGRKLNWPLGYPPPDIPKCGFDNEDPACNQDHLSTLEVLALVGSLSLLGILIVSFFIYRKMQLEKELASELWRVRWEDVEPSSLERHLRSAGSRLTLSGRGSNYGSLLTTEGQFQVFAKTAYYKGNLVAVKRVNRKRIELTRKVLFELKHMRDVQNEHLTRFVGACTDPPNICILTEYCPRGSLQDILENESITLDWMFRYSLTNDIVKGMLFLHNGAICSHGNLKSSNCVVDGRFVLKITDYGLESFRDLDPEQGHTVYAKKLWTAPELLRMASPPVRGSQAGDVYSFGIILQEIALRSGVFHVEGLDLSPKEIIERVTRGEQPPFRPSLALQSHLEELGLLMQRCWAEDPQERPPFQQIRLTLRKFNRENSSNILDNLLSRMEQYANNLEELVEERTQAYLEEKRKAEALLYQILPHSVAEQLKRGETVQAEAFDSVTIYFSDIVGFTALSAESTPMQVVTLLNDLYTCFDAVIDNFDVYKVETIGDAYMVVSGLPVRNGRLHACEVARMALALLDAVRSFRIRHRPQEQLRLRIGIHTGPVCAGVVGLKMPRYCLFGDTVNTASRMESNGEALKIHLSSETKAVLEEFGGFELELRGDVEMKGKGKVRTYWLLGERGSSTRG
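HEK293 cells stably expressing human Npr1 and cGMP GloSensor pGS-40F, loaded 2 h with 2% GloSensor reagent, given compound 30 min at room temperature. Luminescence read before and 20 min after 0.1 nM hNppA.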
FLuc SDR no ATP: Firefly luciferase (FLuc-C-HiBiT) SDR gain of signal screen - without ATP; shares compounds with FLuc inh-1; Purified FLuc-C-HiBiT, Nano-Glo HiBiT luminescence, no ATP; Potency, µM (highest dose often 32.7 µM), for inactives: top-dose activation (signal gain), most hits filed as activators; hit rate 7.8% among 1,300; AID 1963318, 2024; further: nearly all actives have a fitted effect of over 55% in size
FLuc SDR ATP: Firefly luciferase (FLuc-C-HiBiT) SDR gain of signal screen - plus ATP | shares compounds with FLuc inh-1 | purified FLuc-C-HiBiT + ATP, HiBiT complementation luminescence | Potency, µM (doses to about 32.7 µM), for the others: at the top dose activation (gain of signal), most hits filed as activators | hit rate 8.7% among 1,300;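 further: signal reports ligand binding via conformational change of the enzyme rather than luciferase catalysis; % of control where 0% means no effect; nearly all actives have a fitted effect of over 55% in size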
FLuc inh-2: Firefly luciferase (FLuc-C-HiBiT) enzymatic inhibition screen - Functional assay; shares compounds with FLuc inh-1; purified FLuc-C-HiBiT enzyme, luciferin luminescence; Potency, µM (top dose mostly 32.7 µM), for the others: at the highest dose activity change, negative = inhibition, most hits filed as inhibitors; hit rate 42% among 1,300; further: on the % scale 0 is the no-effect control and ±100 the full control effect; nearly all actives have a fitted effect of over 70% in size
Numbers without * were called inactive; i = inactive; ? = inconclusive; nt = no result given; [ ] = another dose, or the depositor's remark. Unless noted, the call rests on the fitted dose curve; in most records, active means well fitted curve in the direction sought with a large enough effect; inconclusive means small, poorly fitted or top-dose-only effect, or another doubt; inactive means no such curve, though single readings can be large; an effect the other way counts as inactive or inconclusive. Potency means the concentration at half of the fitted maximal effect.

SMILES | FLuc inh-1 | HEK293 tox | 3T3 cytotox | hNpr1 antagonist | FLuc SDR no ATP | FLuc SDR ATP | FLuc inh-2
Cc1ccc(CN2CCCCCCNC(=O)[C@@H]3C[C@@H](C(=O)NCCc4c[nH]c5ccccc45)C[C@@H]32)o1 | i | ? | ? | 3.1% | nt | nt | nt
COCC(=O)N1CC(C(=O)NCc2cccc(F)c2)CC(c2ccc(F)c(C)c2)C1 (stereo not drawn) | i | ? | -18.1% | -0.1% | nt | nt | nt
C[C@]1(CO)[C@H]2Cc3sc(NC(=O)c4cccc(F)c4)nc3[C@@H](CC(=O)NCc3ccco3)[C@]2(C)CC[C@H]1O | i | ? | ? | -10.5% | nt | nt | nt
COc1ccc(-c2noc([C@@H]3C[C@@H](O)CN3Cc3cccs3)n2)cc1 | 14.1µM* | -22.5%[172 µM] | -36.2%[174 µM] | -14.4%[70.6 µM] | 9.6%[49.3 µM] | 9.0%[49.3 µM] | ?
O=C(NCCc1ccccc1Cl)c1ccc2c(c1)nc1n2CCOC1 | nt | nt | nt | nt | ? | ? | 7µM*
CC(Cn1cncn1)Nc1ccc(-c2nc(Cc3ccc(F)cc3)no2)cn1 (stereo not drawn) | i | ? | -21.9% | -1.6% | nt | nt | nt
COc1cccc(-c2cccc(C(=O)N3CCCC3C(=O)N(C)C)c2)c1 (stereo not drawn) | nt | -22.9% | -25.1% | nt | nt | nt | nt
Nc1ncnc2c1ncn2[C@H]1O[C@H](CO)[C@@H](O)[C@@H]1O | nt | nt | nt | nt | 11.5% | 10.2% | 2.4%
O=C(O)c1cccc(-c2noc(-c3ccc(Cl)cc3)n2)c1 | nt | nt | nt | nt | 2.79µM* | 0.005µM* | 0.0022µM*
Cc1nn(-c2ccc(F)cc2)c(C)c1[C@@H]1C=C[C@@H](NS(=O)(=O)c2cccs2)C1 | i | ? | ? | -13.2%[70.6 µM] | nt | nt | nt
COc1cccc([S+](=O)([O-])N2CCCC(C(=O)N3CCC(c4nc5ncccc5[nH]4)C3)C2)c1 (stereo not drawn) | nt | ? | -14.4% | nt | nt | nt | nt
CCC(=O)N1CCc2c(sc3ncnc(NCc4ccccc4)c23)C1 | i | ? | ? | -15.5% | nt | nt | nt
c1cncc(-c2nc3c(c(NCc4ccccc4-n4ccnc4)n2)CNC3)c1 | i | -15.6% | -5.2% | 4.5% | nt | nt | nt
Cc1ccc(CNC(=O)c2ccc3c(c2)CN(Cc2cnn(C)c2C)CCO3)cc1 | i | ? | -9.0% | ? | 13.6% | 7.9% | -6.6%
CC(=O)NCc1nnc2n1C(C(=O)NCCCc1ccccc1)CC2 (stereo not drawn) | nt | -13.6%[172 µM] | -9.9%[138 µM] | nt | nt | nt | nt
COc1ccc(S(=O)(=O)N2CC[C@H](NC(=O)Cc3cccs3)C[C@H]2C(=O)N[C@@H](CC2CCCCC2)C(N)=O)cc1 | i | ? | ? | -0.6% | nt | nt | nt
CCOc1cccc(NC(=O)CSc2ncc(-c3ccccc3)[nH]2)c1 | nt | nt | nt | nt | 21.3% | 13.5% | -16.2%
CC(C)(C)C(=O)NCCNC(=O)c1cccc(-c2ncccc2C#N)c1 | nt | -15.5% | -30.0% | nt | nt | nt | nt
Cc1cnc(N2CC3CCC(C2)N3CC(F)(F)F)s1 | nt | -17.5% | -13.1% | nt | nt | nt | nt
CC(C)CCN1CCC2(CC1)CN[S+](=O)([O-])c1cccnc1O2 | nt | i | i | nt | nt | nt | nt
CSc1ccc(/C=C/c2nc3ccccc3n2S(=O)(=O)c2ccc(F)c(C)c2)cc1 | nt | nt | nt | nt | 4.95µM* | ? | 0.7µM*
O=C(Nc1ccc(Cl)nc1)c1ccn2nccc2c1 | i | -1.8%[172 µM] | -6.7%[138 µM] | -20.2%[70.6 µM] | nt | nt | nt
CC(=O)N1CCn2cc(C(=O)Nc3ccc(Cl)cc3Cl)nc2C1 | nt | -27.6% | ? | nt | nt | nt | nt
O=C(O)CCC(=O)NC[C@H]1Cn2c(-c3ccc(Cl)cc3)cnc2CO1 | i | i | -1.5%[138 µM] | 0.9%[70.6 µM] | nt | nt | nt
O=C(O)c1ccc(-c2noc(-c3ccccc3F)n2)cc1 | nt | nt | nt | nt | ? | 0.248µM* | 0.197µM*
CN(C)C(=O)c1cccc2c1CCN2C(=O)Nc1ccc(F)cc1 | 12.6µM* | -5.4% | -19.4% | -1.4% | 14.8% | 6.24µM* | 3.94µM*
